Where “and” joins values, the source holds several entries; their conditions need not be identical. Equal values may be shown once. Records with an inconclusive call do not appear. Calls of active or inactive are those of the source. Calls follow the shape of the dose curve; as a rule, active = well fitted inhibition curve with a large enough effect; inconclusive = small, poorly fitted or top-dose-only effect; inactive = flat fitted curve, though single readings scatter.
Key:
[1] = Drug repurposing screens with cells derived from glioblastoma tumor samples (AID 1345199); details: GBM patient neurospheres viability, ATP luminescence, 48 h; also: nearly all actives have a fitted effect of over 40% in size
Procedure, shortened: (§1)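 Primary testing used CD133+ neurospheres from four GBM patients, seven concentrations, 48 h exposure and ATP-based viability; confirmation added three slower-growing patient lines.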

[2] = tested on: astro; assay: as above; details: viability, ATP luminescence, 48 h; series mostly up to 45.9 µM
Procedure, shortened: as §1

[3] = at 45.9 µM (top of the series), tumour line B
[4] = at 45.9 µM (top of the series), tumour line D
[5] = at 46.1 µM (top of the series), tumour line C
[6] = at 46 µM (top of the series), tumour line A
% is scaled to controls: 0 for no effect and ±100 for the full control effect; potency is read from the fitted curve at half-maximal effect.

COC(=O)[C@H]1[C@H]2C[C@@H]3c4[nH]c5cc(OC)ccc5c4CCN3C[C@H]2C[C@H](OC)[C@@H]1OC
inactive: activity, negative = cell killing [1, 3] -8.25% | activity, negative = cell killing [1, 4] -1.56% | activity, negative = cell killing [1, 5] -6.43% | Potency [2]
active: Potency ([1]; tumour line A) 11.2 µM

Cc1ncc(C[n+]2csc(CCOP(=O)(O)O)c2C)c(N)n1
inactive: activity, negative = cell killing [1, 3] -1.8% | activity, negative = cell killing [1, 4] -1.97% | activity, negative = cell killing [1, 6] -17% | activity, negative = cell killing [1, 5] -10.8% | Potency [2]

COc1cc2c(cc1OC)[C@@H](Cc1cc(OC)c(OC)c(OC)c1)[N+](C)(CCCOC(=O)CC/C=C/CCC(=O)OCCC[N+]1(C)CCc3cc(OC)c(OC)cc3[C@H]1Cc1cc(OC)c(OC)c(OC)c1)CC2 (stereo not given in full)
inactive: activity, negative = cell killing [1, 3] -17.7% and -2.67% | activity, negative = cell killing [1, 4] -12.5% and -11.6% | activity, negative = cell killing [1, 6] -22.5% | activity, negative = cell killing [1, 5] -14.7% and -8.1% | Potency [2]

CN[C@@H]1[C@H](O[C@H]2[C@H](O[C@H]3[C@H](O)[C@@H](O)[C@H](N=C(N)N)[C@@H](O)[C@@H]3N=C(N)N)O[C@@H](C)[C@]2(O)C=O)O[C@@H](CO)[C@H](O)[C@H]1O
inactive: activity, negative = cell killing [1, 3] 1.28% | activity, negative = cell killing [1, 4] -18.9% | activity, negative = cell killing [1, 6] -12% | activity, negative = cell killing [1, 5] -1.08% | Potency [2]

COc1ccc2c(=O)c(C)c(-c3ccccc3)oc2c1CN(C)C
inactive: activity, negative = cell killing [1, 3] -11.5% | activity, negative = cell killing [1, 4] -20.7% | activity, negative = cell killing [1, 5] -17.7% | Potency [2]
active: Potency ([1]; tumour line A) 20 µM

Nc1nc(=O)n([C@@H]2CS[C@H](CO)O2)cc1F
inactive: activity, negative = cell killing [1, 3] -1.96% | activity, negative = cell killing [1, 4] -4.58% | activity, negative = cell killing [1, 6] -12.2% | activity, negative = cell killing [1, 5] 2.71% | Potency [2]

CN[C@@H]1[C@H](O[C@H]2[C@H](O[C@H]3[C@H](O)[C@@H](O)[C@H](N=C(N)N)[C@@H](O)[C@@H]3N=C(N)N)O[C@@H](C)[C@]2(O)CO)O[C@@H](CO)[C@H](O)[C@H]1O
inactive: activity, negative = cell killing [1, 3] -12.7% | activity, negative = cell killing [1, 4] -12.4% | activity, negative = cell killing [1, 6] -5.62% | activity, negative = cell killing [1, 5] -12.6% | Potency [2]

CC(C)(O/N=C(\C(=O)N[C@@H]1C(=O)N2C(C(=O)[O-])=C(C[n+]3ccccc3)CS[C@H]12)c1csc(N)n1)C(=O)O
inactive: activity, negative = cell killing ([1]; at 20 µM (top of the series), tumour line C) -8.81% | activity, negative = cell killing ([1]; at 21.2 µM (top of the series), tumour line B) -13.9% | activity, negative = cell killing ([1]; at 21.2 µM (top of the series), tumour line D) 1.29% | activity, negative = cell killing ([1]; at 21.3 µM (top of the series), tumour line A) -19.8% | Potency [2]

CC(CC=O)CCCC(C)(C)O (stereo not given)
inactive: activity, negative = cell killing [1, 3] -11.5% | activity, negative = cell killing [1, 4] -18.7% | activity, negative = cell killing [1, 6] -27.2% | activity, negative = cell killing [1, 5] -24.1% | Potency [2]

CC(C)=CCC/C(C)=C/CC/C(C)=C/CC/C=C(\C)CC/C=C(\C)CCC=C(C)C
inactive: activity, negative = cell killing [1, 3] 2.98% | activity, negative = cell killing [1, 4] -28.8% | activity, negative = cell killing [1, 6] -32.1% | activity, negative = cell killing [1, 5] -15.4% | Potency [2]

S=C=Nc1ccc(N=C=S)cc1
inactive: activity, negative = cell killing [1, 3] -4.92% | activity, negative = cell killing [1, 4] -5.1% | activity, negative = cell killing [1, 6] -24.5% | activity, negative = cell killing [1, 5] -6.65% | Potency [2]

F[Si-2](F)(F)(F)(F)F
inactive: activity, negative = cell killing [1, 3] 5.47% | activity, negative = cell killing [1, 4] -3.02% | activity, negative = cell killing [1, 6] -17.6% | activity, negative = cell killing [1, 5] 30.2% | Potency [2]

CN(C)C=Nc1c(I)cc(I)c(CCC(=O)O)c1I
inactive: activity, negative = cell killing [1, 3] -15.9% | activity, negative = cell killing [1, 4] 6.53% | activity, negative = cell killing [1, 6] -8.71% | activity, negative = cell killing [1, 5] -9.66% | Potency [2]

C/C=C/C=C/C(=O)O
inactive: activity, negative = cell killing [1, 3] 2.26% | activity, negative = cell killing [1, 4] -15.1% | activity, negative = cell killing [1, 6] -7.83% | activity, negative = cell killing [1, 5] -7.57% | Potency [2]

CCN(CC)C(=S)S
inactive: activity, negative = cell killing [1, 3] -1.95% | activity, negative = cell killing [1, 4] -9.18% | activity, negative = cell killing [1, 6] -29.6% | activity, negative = cell killing [1, 5] -13.5% | Potency [2]

FC(F)(F)C(F)(F)C(F)(F)C(F)(F)C(F)(F)F
inactive: activity, negative = cell killing [1, 3] 3% | activity, negative = cell killing [1, 4] -24.7% | activity, negative = cell killing [1, 6] -8.67% | activity, negative = cell killing [1, 5] -13.9% | Potency [2]

O=C(OC[C@H]1O[C@@H](OC(=O)c2cc(O)c(O)c(OC(=O)c3cc(O)c(O)c(O)c3)c2)[C@H](OC(=O)c2cc(O)c(O)c(OC(=O)c3cc(O)c(O)c(O)c3)c2)[C@@H](OC(=O)c2cc(O)c(O)c(OC(=O)c3cc(O)c(O)c(O)c3)c2)[C@@H]1OC(=O)c1cc(O)c(O)c(OC(=O)c2cc(O)c(O)c(O)c2)c1)c1cc(O)c(O)c(OC(=O)c2cc(O)c(O)c(O)c2)c1
inactive: activity, negative = cell killing [1, 5] -14.4%
active: Potency ([1]; tumour line A) 15.8 µM | Potency ([1]; tumour line B) 22.4 µM | Potency ([1]; tumour line D) 17.8 µM | Potency [2] 2.82 µM

CC[C@H]1OC(=O)C[C@@H](O)[C@H](C)[C@@H](O[C@@H]2O[C@H](C)[C@@H](O[C@H]3C[C@@](C)(O)[C@@H](O)[C@H](C)O3)[C@H](N(C)C)[C@H]2O)[C@@H](CC=O)C[C@@H](C)C(=O)/C=C/C(C)=C/[C@@H]1CO[C@@H]1O[C@H](C)[C@@H](O)[C@@H](OC)[C@H]1OC
inactive: activity, negative = cell killing [1, 3] -18.4% and -8.3% | activity, negative = cell killing [1, 4] -0.155% and -17.6% | activity, negative = cell killing [1, 6] -15.7% | activity, negative = cell killing [1, 5] -3.5% and -16.4% | Potency [2]

O=C1CCC(c2ccccc2)(C2CCN(Cc3ccccc3)CC2)C(=O)N1 (stereo not given)
inactive: activity, negative = cell killing [1, 3] -26.8% | activity, negative = cell killing [1, 4] -22.6% | activity, negative = cell killing [1, 5] -22.6% | Potency [2]
active: Potency ([1]; tumour line A) 11.2 µM

O=C(NCCNCC(O)COc1ccc(O)cc1)N1CCOCC1 (stereo not given)
inactive: activity, negative = cell killing [1, 3] -5.84% | activity, negative = cell killing [1, 4] -3.52% | activity, negative = cell killing [1, 6] -55.7% | activity, negative = cell killing [1, 5] -0.52% | Potency [2]
